The values below come from PubChem BioAssay (NCATS).

Results filed as inconclusive are left out. Calls of active or inactive are those of the source. The call rests on the fitted dose curve; in most records, active means well fitted curve in the direction sought with a large enough effect; inconclusive means small, poorly fitted or top-dose-only effect, or another doubt; inactive means no such curve, though single readings can be large; an effect the other way counts as inactive or inconclusive.

The nature of assay [1]: Cell Viability - LYMP2-010 (AID 981). Further: nearly all actives have a fitted effect of over 55% in size. Further: potency means the concentration at half of the fitted maximal effect. A digest of the protocol: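 Human lymphoblastoid LYMP2-010 cells (2500/well) treated 24 h at 37 C in complete medium; viability read as intracellular ATP by CellTiter-Glo luminescence. AC50 from Hill fits of concentration-response data; tetraoctylammonium bromide positive control.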
A short description of assay [2]: Cell Viability - LYMP2-012 (AID 982).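 Further: cellular ATP by luciferase luminescence where a drop means cytotoxicity; cells exposed to compound for one day before reading; nearly all actives have a fitted effect of over 55% in size.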 Further: potency means the concentration at half of the fitted maximal effect.
A short description of assay [3]: Cell Viability - LYMP2-014 (AID 983). Further: nearly all actives have a fitted effect of over 50% in size. Further: potency means the concentration at half of the fitted maximal effect. In a few lines: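 LYMP2-014 human lymphoblastoid cells, 2500/well, treated 24 h at 37 C in complete medium; viability by CellTiter-Glo ATP luminescence after 30 min at room temperature. AC50 from Hill fits of qHTS concentration-response; tetraoctylammonium bromide positive control.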
Assay [4] is described as follows: Cell Viability - LYMP2-016 (AID 984). Further: nearly all actives have a fitted effect of over 55% in size. Further: potency means the concentration at half of the fitted maximal effect. A digest of the protocol: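 Human lymphoblastoid cells (LYMP2-016), 2500/well in complete medium, preincubated 5 hr at 37 C, then compound-treated 24 hr at 37 C. Intracellular ATP read by CellTiter-Glo luminescence after 30 min at room temperature; AC50 from Hill-equation concentration-response fits.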
Assay [5] can be described thus: Cell Viability - LYMP2-018 (AID 985).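 Further: compound exposure lasted 24 hr at 37 °C; nearly all actives have a fitted effect of over 50% in size.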 Further: potency means the concentration at half of the fitted maximal effect. In a few lines: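 Human lymphoblastoid LYMP2-018 cells, 2500/well, settled 5 hr at 37 C then exposed to compound 24 hr at 37 C; intracellular ATP measured by CellTiter-Glo luminescence. AC50 from Hill-equation concentration-response fits.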
Assay [6] is described as follows: Cell Viability - LYMP2-020 (AID 986). Further: nearly all actives have a fitted effect of over 55% in size. Further: potency means the concentration at half of the fitted maximal effect. In a few lines:
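Human lymphoblastoid LYMP2-020 cells (2500/well) preincubated 5 h at 37 C, then treated 24 h at 37 C. Viability measured as intracellular ATP by CellTiter-Glo luminescence after 30 min at room temperature; AC50 from Hill fits.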

The nature of assay [7]: Cell Viability - LYMP2-022 (AID 987). Further: nearly all actives have a fitted effect of over 55% in size. Further: potency means the concentration at half of the fitted maximal effect. In a few lines:
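LYMP2-022 lymphoblastoid cells (2500/well, complete medium) were treated with compounds for 24 hours at 37 C; intracellular ATP was then read by CellTiter-Glo luminescence after 30 min at room temperature. AC50 values were derived from Hill-equation fits.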

Assay [8] in a line: Cell Viability - LYMP2-024 (AID 988). Further: nearly all actives have a fitted effect of over 60% in size. Further: potency means the concentration at half of the fitted maximal effect. In a few lines: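 Human lymphoblastoid LYMP2-024 cells (2500/well) rested 5 hr, then treated with compound for 24 hr at 37 C in complete medium. Viability was measured as intracellular ATP by CellTiter-Glo luminescence. AC50 values came from Hill-equation fits.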
Assay [9] in a line: Cell Viability - LYMP2-026 (AID 989). Further: nearly all actives have a fitted effect of over 50% in size. Further: potency means the concentration at half of the fitted maximal effect. In a few lines:
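Human lymphoblastoid LYMP2-026 cells, 2500/well, exposed to compound 24 h at 37 C in complete medium. Viability as intracellular ATP by CellTiter-Glo luminescence; AC50 from Hill fits of qHTS concentration-response.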

Assay [10] deals with Alpha-galactosidase A (Homo sapiens) (UniProt P06280). The assay can be described thus: Counterscreen for Glucocerebrosidase Inhibitors: qHTS Assay for Human alpha-Galactosidase at pH 4.5 (AID 992). A digest of the protocol:
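Concentration-response curves (0.7 nM to 77 uM final) were modeled with the Hill equation to give AC50. Reactions: 2 nM enzyme, 80 uM fluorogenic alpha-galactoside, pH 4.5 citric acid buffer, 20 min, room temperature.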

Sequence of Alpha-galactosidase A (Homo sapiens) (P06280 whole entry, looked up): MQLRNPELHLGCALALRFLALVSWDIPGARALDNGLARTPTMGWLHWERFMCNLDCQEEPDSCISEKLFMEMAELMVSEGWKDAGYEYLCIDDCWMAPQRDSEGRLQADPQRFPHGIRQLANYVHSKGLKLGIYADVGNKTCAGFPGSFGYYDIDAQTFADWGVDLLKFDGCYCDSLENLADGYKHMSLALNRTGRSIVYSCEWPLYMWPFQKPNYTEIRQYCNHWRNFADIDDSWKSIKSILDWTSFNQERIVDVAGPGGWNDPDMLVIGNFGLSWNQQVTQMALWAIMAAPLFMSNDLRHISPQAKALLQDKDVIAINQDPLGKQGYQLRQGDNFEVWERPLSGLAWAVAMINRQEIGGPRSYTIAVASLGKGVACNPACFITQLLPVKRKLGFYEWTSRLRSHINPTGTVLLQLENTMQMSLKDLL

Turning to `O=C(c1ccccc1)c1ccccc1`, the Potency result in assay [1], in assay [2], in [3], in assay [4], in assay [5] and in assay [6] was “inactive” throughout. Further, the Potency result in [7], in assay [8] and in assay [9] was “inactive” throughout.

As to `COc1cc(C=O)ccc1O`, the Potency entry in assay [1], in [2], in [3], in [4], in assay [5] and in assay [6] was “inactive” each time. In addition, the Potency result in [7], in [8] and in assay [9] was “inactive” in each case.

Consider `O=C1NC(c2cccc([N+](=O)[O-])c2)=CCN1c1ccccc1O`, for which, in assay [10], the molecule was called inactive.

For the molecule `Brc1ccccc1-c1ccccc1`, the Potency entry in assay [1], in assay [2], in [3], in assay [4], in [5] and in assay [6] was “inactive” in each case. Besides, the Potency entry in assay [7], in assay [8] and in assay [9] was “inactive” each time.

Turning to `NC(N)=NCCCCN=C(N)N`, the call in [10] was inactive.

For the molecule `CC(C)(c1ccc(O)cc1)c1ccc(O)cc1`, the Potency result in assay [1], in assay [2], in assay [3], in [4], in assay [5] and in assay [6] was “inactive” throughout. Also, the Potency entry in [7], in assay [8] and in assay [9] was “inactive” in each case.

`Cc1cc(C(C)(C)C)c(O)c(C(C)(C)C)c1`: the Potency result in [1], in assay [2], in [3], in assay [4], in assay [5] and in assay [6] was “inactive” throughout. Moreover, the Potency result in assay [7], in assay [8] and in assay [9] was “inactive” throughout.

As for `COc1ccccc1N1CCN(CCN2C(=O)CC3(CCCC3)CC2=O)CC1`, the molecule was called inactive in [10].

Take `Nc1cccc2c(N)cccc12`: the Potency result in [1], in assay [2], in assay [3], in assay [4], in [5] and in [6] was “inactive” throughout. The Potency entry in assay [7], in assay [8] and in assay [9] was “inactive” in each case.

As to `CCCCCCCCCCCCCCCC[n+]1ccccc1`, the Potency in assay [1] was 15.8 µM (active); in assay [2], 12.6 µM (active); in assay [3], 12.6 µM (active); in assay [4], 15.8 µM (active); in assay [5], 12.6 µM (active); in assay [6], 15.8 µM (active). Moreover, the results for the Potency in assay [7], in assay [8] and in [9] were 12.6 µM (active), 15.8 µM (active) and 15.8 µM (active), respectively.

Regarding `c1ccc2occc2c1`, the Potency result in assay [1], in [2], in [3], in [4], in [5] and in [6] was “inactive” throughout. Also, the Potency result in assay [7], in [8] and in assay [9] was “inactive” throughout.

`CN(C)c1cc2c(Nc3ccc4c(cnn4Cc4ccccc4)c3)ncnc2cn1`: the molecule was classed as inactive in assay [10].

With `O=C(Oc1ccccc1)c1ccccc1O`, the Potency entry in assay [1], in [2], in [3], in [4], in assay [5] and in assay [6] was “inactive” in each case. Also, the Potency entry in [7], in assay [8] and in assay [9] was “inactive” in each case.

For the molecule `CC(C)C(C)(C)C(C)(C)C(C)(C)S`, the Potency result in assay [1], in assay [2], in assay [3], in assay [4], in assay [5] and in [6] was “inactive” throughout. Also, the Potency result in assay [7], in assay [8] and in assay [9] was “inactive” in each case.

Take `Cn1cnc2c(NCc3ccccc3)nc(NCCO)nc21`: the result in [10] was inactive.

In the case of `OCc1c[nH]c2ccccc12`, the Potency result in assay [1], in assay [2], in assay [3], in assay [4], in assay [5] and in assay [6] was “inactive” in each case. Moreover, the Potency result in [7], in [8] and in [9] was “inactive” each time.

Take `CCCCC(CC)COC(=O)c1ccccc1C(=O)O` (stereo not drawn): the Potency entry in [1], in assay [2], in [3], in [4], in [5] and in assay [6] was “inactive” each time. Besides, the Potency entry in assay [7], in assay [8] and in assay [9] was “inactive” in each case.

With `CC(C)N(CCC(=O)c1ccc2ccccc2c1)Cc1ccccc1`, the call in assay [10] was inactive.

As to `Oc1ccccc1`, the Potency result in assay [1], in assay [2], in [3], in [4], in assay [5] and in [6] was “inactive” in each case. Further, the Potency result in assay [7], in assay [8] and in [9] was “inactive” each time.

Consider `CCCC(=O)c1cc(O)c(O)cc1O`, for which the Potency result in [2], in [3], in assay [4], in assay [5], in assay [6] and in assay [7] was “inactive” in each case. The Potency entry in assay [9] was “inactive”.

Consider `C1=CC2C3C=CC(C3)C2C1` (stereo not drawn), for which the Potency entry in [1], in [2], in assay [3], in assay [4], in assay [5] and in [6] was “inactive” throughout. Moreover, the Potency entry in [7], in assay [8] and in [9] was “inactive” each time.

In the case of `Brc1ccc([C@H]2CN3CCSC3=N2)cc1`, in assay [10], the molecule was called inactive.

As to `Nc1c2ccccc2nc2ccccc12`, the Potency in assay [1] is 12.6 µM (active); in [2], 10 µM (active); in [3] it was 10 µM (active); in [4], 10 µM (active); in assay [5], 12.6 µM (active); in [6] it was 10 µM (active). The Potency is 12.6 µM (active) in [7], 12.6 µM (active) in assay [8] and 15.8 µM (active) in assay [9].

As to `CC(=O)OC/C=C(C)/C=C/C=C(C)/C=C/C1=C(C)CCCC1(C)C`, the Potency in [1] was 50.1 µM (active); in assay [2] it was 50.1 µM (active); in assay [7], 50.1 µM (active); in assay [8] it was 39.8 µM (active).

For the molecule `Nc1ccc(O)cc1`, the Potency in [1] was 25.1 µM (active); in assay [2], 31.6 µM (active); in [3] it was 39.8 µM (active); in assay [4], 50.1 µM (active); in [5], 39.8 µM (active); in assay [6] it was 31.6 µM (active). In addition, the results for the Potency in assay [7], in assay [8] and in [9] were 25.1 µM (active), 25.1 µM (active) and 50.1 µM (active), respectively.

Regarding `O=[N+]([O-])c1ccc(-c2nc(-c3ccc(F)cc3)c(-c3ccncc3)[nH]2)cc1`, the molecule was classed as inactive in assay [10].

For `Cc1ccc(O)cc1`, the Potency result in [1], in [2], in [3], in assay [4], in [5] and in assay [6] was “inactive” throughout. The Potency entry in [7], in [8] and in assay [9] was “inactive” in each case.

Take `C[N+](C)(C)CCO`: the outcome in assay [10] was inactive.

Consider `O=C(NO)c1ccccc1`, for which the Potency entry in assay [1], in [2], in assay [3], in assay [4], in [5] and in assay [6] was “inactive” each time. Further, the Potency result in [7], in assay [8] and in assay [9] was “inactive” each time.

With `CC(C)(C)c1ccc(O)c(O)c1`, the Potency in [1] is 31.6 µM (active); in [2] it was 39.8 µM (active); in assay [4] it was 50.1 µM (active); in assay [6], 50.1 µM (active); in assay [7], 39.8 µM (active); in [8], 25.1 µM (active).
